Assay outcomes from PubChem BioAssay.
In the library only some 3.6% were active in any assay of this set; here they are far more common.
MazEF act – increases E. coli MazEF RNase cleavage of RNA; P0AE70; activation, % at 20 µM; hit rate 0.32% among 350,000; FAM/BHQ RNA-DNA oligo cleavage fluorescence, 5 h; AID 504720; in the data active means activation above about 50%
Autofluor counter – counter-screen for toxin protease inhibitors: compound fluorescence. compound autofluorescence counterscreen, microsphere flow cytometry; stronger effect = higher value. fluorescence intensity (concentration not given with the values). hit rate 3.1% among 360,000; in the data active means fluorescence intensity above about 16000; inconclusive means no clear call, values can overlap the other calls
BoNT A protease – blocks Botulinum neurotoxin A light chain protease; multiplex microsphere protease substrate cleavage, flow cytometry; inhibition, % at 10 µM; hit rate 0.17% among 360,000; further: plate controls were buffer without enzyme for full effect and enzyme alone for no effect
BoNT-F LC inh – blocks Botulinum neurotoxin F light chain protease. Multiplex microsphere protease cleavage assay, flow cytometry. inhibition, % at 10 µM. hit rate 0.22% among 360,000. AID 588497; in the data active means inhibition above about 35%, passing the limit was not always enough; inconclusive means no clear call, values can overlap the other calls; further: plate controls were buffer without enzyme for full effect and enzyme alone for no effect
Anthrax LF inh2 – blocks Bacillus anthracis lethal factor protease; inhibition, % at 10 µM; P15917; multiplex microsphere protease cleavage assay, LF; hit rate 0.12% among 360,000; AID 588501; further: plate controls were buffer without enzyme for full effect and enzyme alone for no effect
Target sequence (P15917 whole entry, looked up): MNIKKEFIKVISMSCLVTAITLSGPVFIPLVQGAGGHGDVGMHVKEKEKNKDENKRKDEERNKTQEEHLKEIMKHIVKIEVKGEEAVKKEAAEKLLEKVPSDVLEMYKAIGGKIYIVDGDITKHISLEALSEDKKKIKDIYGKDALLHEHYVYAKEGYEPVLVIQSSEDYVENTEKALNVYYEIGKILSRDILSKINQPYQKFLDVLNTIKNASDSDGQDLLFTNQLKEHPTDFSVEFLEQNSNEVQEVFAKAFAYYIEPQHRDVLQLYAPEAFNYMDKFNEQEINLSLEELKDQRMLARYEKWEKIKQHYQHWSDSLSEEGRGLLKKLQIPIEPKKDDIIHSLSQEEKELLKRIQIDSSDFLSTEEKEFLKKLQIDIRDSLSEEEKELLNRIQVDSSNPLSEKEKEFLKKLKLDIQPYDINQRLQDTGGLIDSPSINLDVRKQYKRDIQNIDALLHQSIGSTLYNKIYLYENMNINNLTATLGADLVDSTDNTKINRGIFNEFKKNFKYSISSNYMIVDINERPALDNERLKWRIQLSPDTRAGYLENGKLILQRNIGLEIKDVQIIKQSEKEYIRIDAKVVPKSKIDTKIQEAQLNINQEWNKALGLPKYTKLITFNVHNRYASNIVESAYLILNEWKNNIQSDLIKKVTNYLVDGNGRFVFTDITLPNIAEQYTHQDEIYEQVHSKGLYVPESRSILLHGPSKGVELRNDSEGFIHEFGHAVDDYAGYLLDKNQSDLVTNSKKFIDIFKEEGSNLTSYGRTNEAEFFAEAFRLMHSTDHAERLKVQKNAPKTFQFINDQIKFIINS
BoNT-A LC CP1 – BoNT/A light chain protease inhibition; inhibition, % at 10 µM; shares compounds with BoNT-F LC inh; hit rate 3% among 720; multiplex microsphere protease assay, flow cytometry; AID 602139; in the data active means inhibition above about 32%
BoNT-F LC CP1 – inhibitors of Botulinum neurotoxin F light chain protease | shares compounds with BoNT-F LC inh | 720 tested, under 10 active | inhibition, % at 10 µM | multiplex microsphere protease cleavage assay, flow cytometry; call rule not given here
Anthrax LF CP1 – inhibitors of Bacillus anthracis lethal factor protease; shares compounds with BoNT-F LC inh; multiplex microsphere protease cleavage assay, LF; inhibition, % at 10 µM; 720 tested, under 10 active; call rule not given here
Active calls of the source: *; i = inactive; ? = inconclusive; · = no result shown. Unless noted, no stated cut-off is given here; in the data, active means inhibition above about 30%; inconclusive means no clear call, values can overlap the other calls; inactive means below that.

SMILES	MazEF act	Autofluor counter	BoNT A protease	BoNT-F LC inh	Anthrax LF inh2	BoNT-A LC CP1	BoNT-F LC CP1	Anthrax LF CP1
COc1cccc(NC(=O)CN(C)C(=O)CCC(=O)c2cc(C)sc2C)c1	2	4033	68*	?	-2	0	-6	0
CCOc1ccccc1Nc1nc(-c2sc(C)nc2C)cs1	-3	4650	7	41*	2	0	-1	-4
Cc1nn2c(c1-c1ccccc1)NC1=C(C(=O)CCC1)C2c1ccccc1 (centres undefined)	-5	12476	28	36*	3	0	-4	2
CC(C)(C)NC(=O)c1nn2c(C(F)(F)F)cc(-c3ccccc3)nc2c1Br	2	3602	6	?	-17	·	·	·
COc1ccc(-c2cc(-c3cccs3)nc3sc(C#N)c(N)c23)cc1	-11	2358	40*	8	16	12	-1	2
COc1ccc(CN(C)S(=O)(=O)c2nnc(NC(=O)c3cccc(F)c3)s2)cc1	0	6122	0	-4	-1	·	·	·
Cc1nn(C2CCS(=O)(=O)C2)c(C)c1C=O (centres undefined)	-8	3292	0	-3	0	·	·	·
COc1ccc(-c2cc(C(=O)Nc3ccc(F)cc3F)no2)cc1	-18	3706	0	-2	32*	1	-4	0
CCCCN1C(=O)/C(=C/C=C2\Oc3ccccc3N2CC)SC1=S	i	14747	-2	-3	-9	·	·	·
COc1ccc(-c2cc(C(=O)N3CCc4ccccc4C3)no2)cc1OC	5	21095*	-1	-4	-5	·	·	·
COc1cc2nc(/C=C/c3ccc(N(C)C)cc3)sc2cc1SC	-51	6632	39*	-70	-3	3	-6	-3
COc1ccccc1-c1cc2c(c3c1ccn3C)C1CCC2O1 (centres undefined)	·	5495	10	10	21	·	·	·
CC1=C(C(=O)Nc2ccccc2)C(c2cc(CN3CCOCC3)cs2)C2=C(CCCC2=O)N1 (centres undefined)	0	3435	0	-1	1	·	·	·
O=C(c1ccccc1)N1CCN(Cc2cccc(Oc3ccccc3)c2)CC1	-2	2577	4	38*	0	-1	-2	1
CCOC(=O)c1ccc(NC(=O)NCCc2cnc[nH]2)cc1	3	3605	-3	7	-15	·	·	·
Nc1cc(=O)[nH]c(=O)n1CCc1ccccc1	7	4741	0	?	-12	·	·	·
CCOC(=O)C1CCN(CC(=O)c2c(C)n(C)c3ccc(OC)cc23)CC1	7	3128	-2	39*	-11	2	2	3
Clc1ccccc1-c1ncc2ccccn12	-8	4716	29	1	22	2	8	1
O=C(COC(=O)CN1C(=O)c2ccccc2C1=O)NC1CCCC1	5	3860	0	4	-6	·	·	·
Cn1cc(CC(=O)NCCCN2CCCC2)c2ccccc21	-4	3978	4	36*	8	1	-2	0
CN(C)C(=O)c1cn(CCC#N)nc1-c1ccc2ccccc2c1	-1	3918	0	52*	12	-1	-12	0
O=S1(=O)CC(N2CCN(CCO)CC2)CN1Cc1cn(Cc2ccc(F)cc2)nn1 (centres undefined)	·	6228	0	-8	-1	·	·	·
CCN(CC)C(=O)CSc1nc(Cc2ccccc2)nc2ccccc12	4	4268	2	?	40*	2	0	2
COc1ccc(S(=O)(=O)NCC2CCCO2)cc1Cl (centres undefined)	10	2925	-1	35*	-12	-1	-4	-2
N#Cc1nc(-c2ccccc2F)oc1NCCc1ccccc1	3	10751	?	42*	2	-3	-2	-4
CS(=O)(=O)Nc1ccccc1C(=O)Nc1cccc(Cl)c1	-6	5367	?	53*	8	0	-1	3
CC(C)(C)CNC(=O)c1cccc2c1C(=O)c1ccc(N3CCCC3)cc1S2(=O)=O	-136	4481	4	0	5	·	·	·
Nc1ccc(S(=O)(=O)Nc2nccc(/C=C/c3cccc(Br)c3)n2)cc1	1	3522	-1	37*	3	0	-2	-1
O=S(=O)(NCc1cccnc1)c1cc(Cl)ccc1Cl	4	7951	34*	37*	-29	1	-6	2
O=C1NC[C@@H](CCCCN2C[C@H](Cc3ccc(O)cc3)N(CCc3ccc(O)cc3)C(=O)C2=O)N(CCc2ccccc2)C1=O	·	6207	-1	-5	1	·	·	·
